Compound activity (PubChem BioAssay)
AMA1 RON2 block: inhibitors of Plasmodium falciparum AMA1-RON2 interaction; AlphaScreen AMA1-biotinylated RON2 peptide binding; Potency, µM (highest dose often 58.2 µM), without a hit: at the top dose activity change, negative = inhibition, most hits filed as inhibitors; 360,000 tested, 0.2% active; AID 720542;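 also: potency is read from the fitted curve at half-maximal effect; 0% = vehicle wells and -100% = peptide control; nearly all actives have a fitted effect of over 45% in size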
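AMA1 (3D7) with his tag at 25 nM final met compounds first, then biotinylated RON2 peptide at 25 nM; detection used donor plus acceptor beads, 10 µg/mL apiece, read by AlphaScreen after 30 min at room temperature.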
Pf growth 48h: P. falciparum growth inhibition at 48 hours (one generation); P. falciparum luciferase growth in erythrocytes, 48 h; Potency, µM (doses to about 28.7 µM), without a hit: at the highest dose activity change, negative = inhibition, usual class: inhibitors; 310,000 tested, 5.9% active; AID 504832; also: potency is read from the fitted curve at half-maximal effect; % is scaled to controls: 0 for no effect and ±100 for the full control effect
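Growth was read as firefly luciferase luminescence after a 48 h, 37 C, 5% CO2 exposure of compounds to reporter-bearing P. falciparum cultures (0.1% parasitemia, 2% hematocrit final) in Albumax-supplemented RPMI 1640.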
Pf growth 96h: inhibits malaria parasite growth, 96 h. 320,000 tested, 6.9% active. P. falciparum luciferase reporter growth, 96 h. Potency, µM (highest dose often 28.7 µM), without a hit: at the highest dose activity change, negative = inhibition, most hits filed as inhibitors. AID 504834; also: potency is read from the fitted curve at half-maximal effect; % is scaled to controls: 0 for no effect and ±100 for the full control effect
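Cell-based qHTS: luciferase-tagged P. falciparum in erythrocytes (2% hematocrit, 0.05% parasitemia final) incubated with compounds for 96 hours, 37 C, 5% CO2; luciferase detection reagent then added and luminescence measured.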
Cycloheximide cs: counter-screen hit for Shiga toxin inhibitors, cycloheximide; 300,000 tested, 12% active; max response, %; cell reporter, cycloheximide protein synthesis inhibition counterscreen; in the data active = max response mostly above about 13%, no sharp cut-off; inactive = mostly below about 14%; also: read at 38.3 µM for the half of the compounds with a filed dose; 0% is about no effect
Shiga toxin inh: Shiga toxin inhibition; 290,000 tested, 9.2% active; inhibition, % at 38.7 µM; Vero cells, Shiga toxin protein synthesis inhibition reporter; AID 2315; in the data active = inhibition mostly above about 28%, no sharp cut-off; inactive = mostly below about 43%; also: 0% is about no effect
HCV inh: inhibitors of hepatitis C virus infection; Huh7.5.1 HCVcc-Cre infection, luciferase reporter, 44 h; Potency, µM (series often up to 41.8 µM), for inactives: top-dose activity change, negative = inhibition, usual class: inhibitors; 340,000 tested, 3.4% active; also: potency is read from the fitted curve at half-maximal effect; % is scaled to controls: 0 for no effect and ±100 for the full control effect
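Compounds are dispensed onto cells plated 4 h earlier at 1,000 per well, with HCVcc-Cre virus (about 0.5 moi) added next. Following 44 h of culture, luminescent signal is measured for 15 sec after 15 min with substrate at room temperature.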
* hit, by the source's call; i = inactive; ? = inconclusive; . = no result shown; ! = a repeat was not active; [ ] = remark or other dose. Shown are actives, neighbours in structure and some others; about 21% of the full set was active somewhere. Unless noted, calls follow the shape of the dose curve; as a rule, active = well fitted curve in the direction sought with a large enough effect; inconclusive = small, poorly fitted or top-dose-only effect, or another doubt; inactive = no such curve, though single readings can be large; an effect the other way counts as inactive or inconclusive.

SMILES | AMA1 RON2 block | Pf growth 48h | Pf growth 96h | Cycloheximide cs | Shiga toxin inh | HCV inh
O=C(NCc1ccco1)c1cccn2c(=O)c3cc4ccccc4cc3nc12 | . | . | ? | 29* | 6 | .
O=C(c1cc(-c2ccccc2)on1)N1CCc2ccccc2C1 | ? | 26% | ? | -1 | -6 | 11%
CC(C)CNC(=O)CCc1nc(-c2ccccc2)no1 | -12% | 35% | 45% | 27* | 33* | -9%
CCN(C(C)=O)c1cnc(C=NNC(N)=S)c2ccccc12 | -27% | . | . | . | . | 6.3µM*
O=C1COc2ccc(C(=O)COC(=O)c3nc(Cl)ccc3Cl)cc2N1 | 4% | 8% | 72% | . | . | -11%
O=C(c1ccoc1)N1CCC2(CC1)Oc1ccc(Cl)cc1C(=O)C21CC(c2ccccc2)=NO1 (configuration not stated) | -10% | 15µM* | ? | 6 | -5 | 11µM*
O=C1NCCc2c1[nH]c1c(Cl)ccc(Cl)c21 | -3% | 32% | -1% | -4 | -19 | 11µM*
CN1CCN(C(=O)c2ccccc2NC(=O)c2cccc(Cl)c2)CC1 | 24% | 7% | 2% | -5 | -14 | 10%
CN(C)C(=O)CCc1ccc2c3c([nH]c2c1)[C@]1(CCC2CCCC2)[C@@H](C(=O)N2CCOCC2)C[C@H](CC(=O)NCc2cccc(C(F)(F)F)c2)C(=O)N1CC3 | -8% | . | . | . | . | 25µM*
O=Cc1ccc(-c2nc3ccccc3s2)o1 | -12% | 101% | 41% | 29* | 61* | 17%
O=C(Nc1nc2c(Br)cc(Br)cc2c(=O)s1)C1CCC1 | 26% | 2.3µM* | 25% | 2 | -10 | 13%
Cc1cccc(NC(=O)Cn2c(=O)n(C)c3ccccc32)c1 | 7% | 34% | -6% | -1 | 16 | 12%
COc1cc(CNCCO)cc(Cl)c1OCc1ccccc1Cl | 2% | ? | -8% | 0 | -4 | ?
CN(C)CCOC(=O)C1(c2ccccc2)CCCC1 | -1% | . | -101% | -4 | -6 | 9%
Cc1occc1C(=O)Nc1ccc(S(=O)(=O)N2CCN(C)CC2)cc1 | -4% | 25% | . | 4 | -1 | 2%
CCOC(=O)C1=C(COC(=O)CCOc2ccc(C)cc2)NC(=O)NC1C (configuration not stated) | 1% | -17% | 10% | . | . | ?
CC(=O)N1CCc2cc(S(=O)(=O)NCCC(=O)Nc3cc(C)cc(C)c3)ccc21 | -7% | ? | 5.2µM* | 0 | -7 | 23%
COc1ccccc1/C=C1\SC(=S)N(CCC(=O)Nc2cc(C)on2)C1=O | 3% | -7% | 9.3µM* | -6 | -10 | ?
COc1ccc(NCc2nc3ccccc3n2CCOc2ccccc2)cc1 | ? | -6% | 42% | 47* | 84* | ?
C/C(=N\N=C1\NC(=O)CC(C(=O)O)S1)c1cccs1 (configuration not stated) | 18% | 17% | 0% | -2 | 5 | 8%
Oc1ccccc1OCc1nc2ccccc2s1 | -1% | 156% | 9% | 35* | 143* | -8%
NC(=O)c1c(NC(=O)COC(=O)c2ccc(S(=O)(=O)Nc3ccccc3)cc2)sc2c1CCCC2 | 33% | 15% | -23%[5.75 µM] | -1 | -6 | ?
C/C=C/c1ccc(OCC(=O)OCc2csc(Nc3ccc(C)cc3)n2)c(OC)c1 | -24% | ? | -73% | 44* | 91* | 6%
Cc1cc(N2C(=O)C(O)=C(C(=O)c3cc4ccccc4o3)C2c2ccc(OC(C)C)cc2)no1 (configuration not stated) | 21% | ? | ? | -2 | -4 | 0%
CC(=O)NC(=S)Nc1ccccc1C(=O)NC1CCCCC1 | 9% | -30% | 8.3µM* | -5 | 18 | 2%
SMILES | AMA1 RON2 block | Pf growth 48h | Pf growth 96h | Cycloheximide cs | Shiga toxin inh | HCV inh
CCOc1cc(C(=O)N2CCC(CC3CC(c4ccc(Cl)cc4)=NO3)(C(=O)NCC3CCCCC3)CC2)cc(OCC)c1OCC (configuration not stated) | -8% | 0.29µM* | 0.23µM* | -2 | -4 | ?
CN1/C(=C\C(=O)c2ccco2)C(C)(C)c2ccccc21 | -1% | 1.7µM* | 267% | -2 | 13 | 11µM*
CCCOc1ccc(NCC(=O)Nc2ccc(C)cc2C)cc1 | -9% | -29% | ? | 3 | 19 | 2%
CC1CCN(C(=O)c2[nH]cnc2C(=O)N[C@@H](C)c2ccccc2)CC1 | 18% | 31% | 0% | . | . | ?
CCCc1cc(=O)oc2c(CN3CCN(C)CC3)c(O)ccc12 | -3% | 1% | -2% | -1 | -4 | 3%
O=C(CN(C(=O)CCC(=O)Nc1ccccn1)c1cccc(F)c1)NCc1ccco1 | -9% | -7% | 11% | 2 | 1 | -16%
O=C(COc1ccc(Cl)cc1Cl)NC(=O)N1CCOCC1 | 2% | 94% | . | 35* | 93* | 22%
Clc1ccc(Cn2nnc(-c3ccc(CN4CCOCC4)cc3)n2)cc1 | -8% | -19% | -7% | 0 | -24 | -6%
O=C(N/N=C/c1ccc(OCc2ccccc2)cc1)c1cccs1 | -16% | ? | ? | 43* | 66* | -6%
Cc1nc(CN2CCN(Cc3nc(C(c4ccccc4)c4ccccc4)no3)CC2)cs1 | -10% | ? | ? | -2 | -3 | -8%
CCCCOc1ccc(C(=O)NCc2ccccn2)cc1 | 57% | -1% | . | 21* | 34 | ?
CC[C@H](C)C(N)c1cn([C@@H](CC(N)=O)C(=O)N2CCNCC2)nn1 (some centres not stated) | 10% | -18% | -4% | . | . | -1%
CCCCN(C(=O)c1cc(Cl)nc2ccccc12)c1c(N)n(CCCC)c(=O)[nH]c1=O | 1% | ? | -11% | . | . | -2%
COc1ccc(N2C(=O)[C@@H]3[C@H](C2=O)[C@H](C(=O)c2ccc(OC(C)=O)cc2)N2N=CC=C[C@@H]32)cc1 | . | 26% | 58% | 14* | 38* | -7%
COc1cccc(-c2cnc3c(c2)C(=O)N([C@H](C)CO)C[C@@H](C)[C@H](CN(C)C(=O)Nc2ccccc2F)O3)c1 | -4% | . | . | . | . | .
O=C(c1cc(-c2ccncc2)nc2ccccc12)N1CCN(c2ccccc2O)CC1 | 6% | 12µM* | 4.7µM* | -1 | -7 | -27%
O=C(Nc1ccccn1)c1ccc([N+](=O)[O-])o1 | -28% | ? | ? | 33* | 65* | ?
O=C(CSc1nc2ncccc2[nH]1)c1cccc([N+](=O)[O-])c1 | 8%[11.6 µM] | ? | ? | 19* | 15 | ?
S=c1[nH]nc(-c2ccc3ccccc3n2)n1-c1ccccc1Cl | 55% | -1% | 12% | 5 | 11 | 6%
CCOc1ccc2oc(C(=O)N3CCN(c4ccccn4)CC3)c(C)c2c1 | ? | -15% | 13µM* | 13 | -2 | -12%
COc1ccc(-c2cc(CCCC(=O)NCCc3ccc(OC)cc3OC)no2)cc1 | -1% | -28% | ? | 11 | 14 | -28%
Cc1cc(OCC(=O)N2CCC(C(N)=O)CC2)c2c(C)cc(=O)oc2c1 | 4% | 27% | 26% | 1 | -6 | -6%
CNS(=O)(=O)/C=C/c1ccccc1 | 7% | 34% | 19% | 7 | 12 | 24%
Cc1ccc2cc(C#N)c(NCCNC(=S)NCCCN(C)C)nc2c1C | 4% | ? | ? | -9 | -32 | ?
CCN1C(=NCCc2ccccn2)N[C@@H](c2cccc(F)c2)C(C(=O)OC)=C1C | 7% | 2% | ? | -2 | 30 | -28%
